# From article PMC7819943, “Rice protein-binding microarrays: a tool to detect cis-acting elements near promoter regions in rice”
# In all, about 68,000 sequences were measured (“fluorescence intensity (a.u.)”: median about 9,100, highest 2% from about 16,000 on). Many of the other results were omitted from the sample, so the highest values are more common in it than they were.
# Molecular target: OsWRKY34 (Oryza sativa, UniProt Q0JBA9 1-250)
# Experiment: protein-binding microarray (RPBM); PBS, 2% BSA, 51.3 ng/ul salmon testes DNA, 50 uM zinc acetate, 200 nM TF, 25 C, 1 h; high values mean tight binding
# Details: protein: recombinant; tags: N-terminal polyhistidine and DsRed monomer fusion (pET32a); label: CyDye5-dUTP incorporated in the synthesized complementary strand; 3' TTTTT single-stranded linker to array surface; dsDNA, one strand shown
# Summary of the method: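 For the binding signal, per-feature fluorescence intensity was read in arbitrary units on an Axon 4000B scanner. Before scanning, a 2% BSA-blocked custom Agilent array made double-stranded with Cy5-dUTP was washed after 1 h at 25 °C with 200 nM protein and 50 µM zinc acetate. The proteins were Ni–NTA-purified transcription factors with N-terminal polyhistidine and DsRed fusions, expressed in E. coli BL21-CodonPlus.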
# Sequence of OsWRKY34 (Q0JBA9 entry or part of it): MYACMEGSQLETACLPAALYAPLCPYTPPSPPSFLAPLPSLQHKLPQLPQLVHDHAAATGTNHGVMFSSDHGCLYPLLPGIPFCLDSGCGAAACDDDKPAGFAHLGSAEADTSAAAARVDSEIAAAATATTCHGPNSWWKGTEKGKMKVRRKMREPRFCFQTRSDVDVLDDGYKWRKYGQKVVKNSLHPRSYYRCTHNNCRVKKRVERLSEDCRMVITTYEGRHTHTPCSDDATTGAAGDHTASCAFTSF
row,Sequence,binding signal
1,TGGGAGGAGGGAGGGAGGAGGAGGGCGGAGATAGGTGGTGCGGAGTCACCTAGTGCAG,11400 fluorescence intensity (a.u.)
2,TCGTGCGTGCGTGTTTAATTGTCAACCCATACACAACTTGCGGAGTCACCTAGTGCAG,8510 fluorescence intensity (a.u.)
3,ATGTATGACGCCGTTGACTTTTCGACCAACGTTTATTCGTCGGAGTCACCTAGTGCAG,30200 fluorescence intensity (a.u.)
4,AAGCTCCGATCCACAGCGCACCTCGAGCCCTACCTCCGATCGGAGTCACCTAGTGCAG,8940 fluorescence intensity (a.u.)
5,TCCATGGATATTTTGTCTCTTCTGCTTGATCACTAGGCCCCGGAGTCACCTAGTGCAG,10100 fluorescence intensity (a.u.)
6,GGTCGCCGGATCGCGGGAGGGAGGGAGGGAGGGAGGGAGGCGGAGTCACCTAGTGCAG,14100 fluorescence intensity (a.u.)
7,TTTAATGTATGACACCGTTGACTTTTTAACCAACGTTTGACGGAGTCACCTAGTGCAG,36300 fluorescence intensity (a.u.)
8,ATGTATGACGCTGTTGACTTTGTAACCAATATTTGACCATCGGAGTCACCTAGTGCAG,13400 fluorescence intensity (a.u.)
9,ATGGAGGCGGTGGTCGGAGGTGGCAGACGATGCTCGGGGACGGAGTCACCTAGTGCAG,8040 fluorescence intensity (a.u.)
10,ACACTGCCACTCTCTCCCTAGGCCTATAAATACCACCAGTCGGAGTCACCTAGTGCAG,8340 fluorescence intensity (a.u.)
11,CGGTAGTGCGTTAGGTCTTCTCCAAGTCTCTTGGCTTTTACGGAGTCACCTAGTGCAG,11100 fluorescence intensity (a.u.)
12,TTGGTCAAAGTCAAACTGCTTTAAGTTTGACCAAGTTTGTCGGAGTCACCTAGTGCAG,21500 fluorescence intensity (a.u.)
13,TCGCAAGAGTTGTTGAAAGTTGACCAGCATATTGAGGCCCCGGAGTCACCTAGTGCAG,8130 fluorescence intensity (a.u.)
14,TAGCTTTGGCACCTTGCGCGCGCGTACACAGCCGCTTAAGCGGAGTCACCTAGTGCAG,8550 fluorescence intensity (a.u.)
15,AGGTGATGTTTGGGGTCGTTGGGTTGGTCCGCGTTCTTGCCGGAGTCACCTAGTGCAG,17400 fluorescence intensity (a.u.)
16,CTGTATCCATCCCTAAATATTTGACGCCGTTGACTTTTCTCGGAGTCACCTAGTGCAG,25600 fluorescence intensity (a.u.)
17,CACCACCCCGGCCGCTTCCGCCACTTCACTCCACTCCACACGGAGTCACCTAGTGCAG,13200 fluorescence intensity (a.u.)
18,TTTTCTTTGCTTTTCGGTTTCGTTCTCCGTTTTGGTTTTTCGGAGTCACCTAGTGCAG,12400 fluorescence intensity (a.u.)
19,GTGAAGCGATCTGTATTGGTGGAGGGGAGGGGAGGGGATGCGGAGTCACCTAGTGCAG,24000 fluorescence intensity (a.u.)
20,GCCGCCATCCCCACCATCGCCGTCGCCGTCGCCTCGCCTCCGGAGTCACCTAGTGCAG,13300 fluorescence intensity (a.u.)
21,GTATGACGCCGTTGACTTTTTGGCCAACGTTTGACCATTCCGGAGTCACCTAGTGCAG,41500 fluorescence intensity (a.u.)
22,CACCAGCATCCTCGCACGGTCGCGACCCCTCCCGCACCTCCGGAGTCACCTAGTGCAG,8200 fluorescence intensity (a.u.)

row,Sequence,binding signal
1,AACTCAGTCTCAGCTCACATGATGCATCATCAGCCATGGCCGGAGTCACCTAGTGCAG,8200 fluorescence intensity (a.u.)
2,TCCTCCGAATCCCAATCTCTCGCAGTTCGTTCGAGGAGCTCGGAGTCACCTAGTGCAG,8540 fluorescence intensity (a.u.)
3,TTTTCGTCTATTTTATTACTGTTGCTTGCCTACAATTCTCCGGAGTCACCTAGTGCAG,13500 fluorescence intensity (a.u.)
4,AAATCTTGGGTTTATGTGGGCGACGATGTCGGTTTGGAAACGGAGTCACCTAGTGCAG,8060 fluorescence intensity (a.u.)
5,GGCGGCGGCGGCAGGGGCGGCGGAGGGTTGGCGGCGGCGGCGGAGTCACCTAGTGCAG,11000 fluorescence intensity (a.u.)
6,GAGGCGGGTGATAGCGCGGTGGGGCGGTGGCGGCGGTGGACGGAGTCACCTAGTGCAG,13000 fluorescence intensity (a.u.)
7,CGATGGCTGGAGGGGAGGCGGCGGCGCATCGTGGCGGGCGCGGAGTCACCTAGTGCAG,8030 fluorescence intensity (a.u.)
8,CAACCTCTCCGGGGCGGGGCTGGCCGGCGAGCTGGCGGCGCGGAGTCACCTAGTGCAG,9150 fluorescence intensity (a.u.)
9,GCCGCCATCGTTCCTGTTCGCCGCCCGTTGTCCTTCCAATCGGAGTCACCTAGTGCAG,13000 fluorescence intensity (a.u.)
10,CCCATCACCACTCTGCCCACATCCCGGCGTCGCTTCGTGTCGGAGTCACCTAGTGCAG,9120 fluorescence intensity (a.u.)
11,CTGCACATGATTTCAATCTACTATGGACATTCTCACTCTCCGGAGTCACCTAGTGCAG,12100 fluorescence intensity (a.u.)
12,CTCGTGGTCAAATCTGAATATCCGATACTTCCGTTTCAAACGGAGTCACCTAGTGCAG,8300 fluorescence intensity (a.u.)
13,CCATTGTTTTCTTCTTGTCCTTTTAGAGATGTTGGGTACACGGAGTCACCTAGTGCAG,8240 fluorescence intensity (a.u.)
14,GGGCTTATTTTTTTTTTTTAACTTTGTTATGCTCTAGAAACGGAGTCACCTAGTGCAG,20100 fluorescence intensity (a.u.)
15,GCTTTGTTCTGATTCCTTCACAGTTATTTGATATTTTCCTCGGAGTCACCTAGTGCAG,8710 fluorescence intensity (a.u.)
16,CTCTGTTGGTTTCTTGCGGTTTTGATTATTTGTTTGTGGTCGGAGTCACCTAGTGCAG,11900 fluorescence intensity (a.u.)
17,CCAATCTAGCATTTAAATAGCCCATATTTGTCTAATTTCTCGGAGTCACCTAGTGCAG,8400 fluorescence intensity (a.u.)
18,GTTGACTTTTTAGTACGTGTTTGACCATTCGTCTTATTCACGGAGTCACCTAGTGCAG,10100 ± 646 fluorescence intensity (a.u.)
19,TATGAAGTTGATTTTGTGGATTTTTTCATCGTGATTTATTCGGAGTCACCTAGTGCAG,8890 fluorescence intensity (a.u.)
20,TATAGATTTTCGTCTCCAACGCTTGACCGTCCGTTTTATTCGGAGTCACCTAGTGCAG,12800 fluorescence intensity (a.u.)
21,GTTTCCTGGTGGTCCAATATAATACCTAGATAAGGTGTATCGGAGTCACCTAGTGCAG,8510 fluorescence intensity (a.u.)
22,TTCTTGGGGCTGGAGAGGGTGGGGATGGTGGTGCGGATGCCGGAGTCACCTAGTGCAG,15000 fluorescence intensity (a.u.)
